Data from PubChem BioAssay (Tox21).
Some structures have more than one record in an assay (separate samples or runs), and their calls can disagree. Activity calls are given as the source filed them. Where a call stands in place of a potency, no number is given. The call rests on the fitted dose curve; in most records, active means well fitted curve in the direction sought with a large enough effect in the signal ratio in the repeat runs (not every such curve was filed as active); inconclusive means weak or mixed curves, or effect the other way; inactive means no such curve, though single readings can be large or run the other way; the % refers to the signal ratio.

biological target: Estrogen receptor (Homo sapiens) (UniProt P03372); assay: qHTS assay to identify small molecule antagonists of the estrogen receptor alpha (ER-alpha) signaling pathway (AID 743069); conditions: HEK293 ER-alpha-UAS-bla, beta-lactamase ratio, antagonist mode; series mostly up to 69.4 µM
Sequence (P03372 whole entry, looked up): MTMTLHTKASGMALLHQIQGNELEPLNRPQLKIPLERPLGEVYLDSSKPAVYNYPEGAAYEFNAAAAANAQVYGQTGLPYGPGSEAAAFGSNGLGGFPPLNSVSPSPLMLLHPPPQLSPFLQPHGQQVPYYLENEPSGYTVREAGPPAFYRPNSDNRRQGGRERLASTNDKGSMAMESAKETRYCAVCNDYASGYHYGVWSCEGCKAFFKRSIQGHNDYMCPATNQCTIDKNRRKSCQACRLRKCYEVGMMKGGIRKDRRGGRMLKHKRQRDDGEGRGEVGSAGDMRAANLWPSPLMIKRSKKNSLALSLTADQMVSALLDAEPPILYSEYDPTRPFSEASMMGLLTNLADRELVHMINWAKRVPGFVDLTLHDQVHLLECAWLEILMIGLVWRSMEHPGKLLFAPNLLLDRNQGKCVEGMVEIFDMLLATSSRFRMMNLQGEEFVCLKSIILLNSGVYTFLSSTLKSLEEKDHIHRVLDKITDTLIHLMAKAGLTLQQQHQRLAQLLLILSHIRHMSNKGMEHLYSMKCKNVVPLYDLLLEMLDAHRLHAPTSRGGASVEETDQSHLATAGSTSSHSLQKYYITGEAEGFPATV
Excerpt: National Center for Advancing Translational Sciences [NCATS]
NIH Chemical Genomics Center [NCGC]
U.S. Environmental Protection Agency [EPA]
National Institutes of Environmental Health Sciences [NIEHS]
National Toxicology Program [NTP]
U.S. Food and Drug Administration [FDA]
Estrogen receptor (ER), a nuclear hormone receptor, plays an important role in development, metabolic homeostasis and reproduction. Two subtypes of ER, ER-alpha and ER-beta have similar expression patterns with some uniqueness in both types. Endocrine disrupting chemicals (EDCs) and their interactions with steroid hormone receptors like ER causes disruption of normal endocrine function. To identify the compounds that inhibit ER signaling, an ER-alpha-UAS-bla GripTiteTM cell line (Invitrogen, Carlsbad, CA, USA) containing a beta-lactamase reporter gene under the control of an Upstream Activator Sequence (UAS) stably integrated into HEK293 cells was used to screen the Tox21 10K compound library.
Tox21 Assay Protocol Summary:
ER-alpha-bla cells were cultured in assay medium containing 2% charcoal stripped FBS overnight in the culture flasks before the assay was performed. The cells were dispensed at 5,000 cells/5 uL of assay medium per well into black wall/clear-bottom 1536-well plates using a Multidrop Combi (ThermoFisher Scientific, Waltham, MA) dispenser. After the assay plates were incubated at a 37C and 5% CO2 for 4 hr, 23 nL of compounds dissolved in DMSO, positive controls or DMSO only was transferred to the assay plate by a Pintool station (Kalypsys, San Diego, CA), followed by addition of 1 uL of 17beta-estradiol in assay medium using a Flying Reagent Dispenser (Aurora Discovery, San Diego, CA). The plates were incubated at 37C and 5% CO2 for 18 hr. Then 1 uL of LiveBLAzerTM B/G FRET substrate was added using a Flying Reagent Dispenser, the plates were incubated at room temperature for 2 hours, and fluorescence intensity was measured by an Envision plate reader (PerkinElmer, Shelton, CT).
Potency means the concentration at half of the fitted maximal effect.

| Structure (SMILES) | Potency |
| --- | --- |
| C=CC(=O)[O-].C=CC(=O)[O-].[Zn+2] | inactive |
| Cc1cscn1 | inactive |
| Cc1c(C)c2c(c(C)c1OC(=O)CCC(=O)OCCO)CC[C@@](C)(CCC[C@H](C)CCC[C@H](C)CCCC(C)C)O2 | 9.52 µM [inconclusive] (active) |
| CCOC(=O)c1ccc(I)cc1 | inactive |
| C[C@]1(Cn2ccnn2)[C@H](C(=O)O)N2C(=O)C[C@H]2S1(=O)=O | 2.39 µM [inconclusive] (active) |
| O=c1[nH]ncc2ccccc12 | inactive |
| CCN(CC)CCNC(=O)COc1ccc(OC)cc1 | inactive |
| CC(=O)Nc1cc(S(=O)(=O)O)cc2cc(S(=O)(=O)O)c(N=Nc3ccccc3)c(O)c12 | inactive |
| C=COCC(C)C | inactive |
| COc1ccccc1N1CCN(CCCCNC(=O)c2ccc(-c3ccc(C(C)=O)cc3)cc2)CC1 | inactive |
| CC(CO)CO | inactive |
| O=Cc1c2ccccc2c(Cl)c2ccccc12 | inactive |
| CN1C(C(=O)Nc2ccccn2)=C(O)c2sccc2S1(=O)=O | inactive |
| O=C(/C=C/c1ccc(O)c(O)c1)O[C@@H]1C[C@@](OC(=O)/C=C/c2ccc(O)c(O)c2)(C(=O)O)C[C@@H](O)[C@@H]1O | inactive |
| O=C1c2ccccc2C(=O)N1CCc1noc(-c2ccc(CN3CCCCCC3)s2)n1 | inactive |
| Brc1cc(Br)c(Oc2cc(Br)c(Br)cc2Br)cc1Br | inactive |
| Nc1nnc(-c2ccc([N+](=O)[O-])o2)o1 | inactive |
| C[C@@H]1CC(=O)NN=C1c1ccc(NN=C(C#N)C#N)cc1 | inactive |
| Cc1ccc(C(C)(C)O)cc1 | inactive |
| O=C1c2ccccc2C(=O)C1(O)O | inactive |

| Structure (SMILES) | Potency |
| --- | --- |
| O=C(O)CCC(=O)C(=O)O | inactive |
| CN1C(=O)OC(C)(C)C1=O | inactive |
| O=C(OC(=O)c1ccccc1)c1ccccc1 | inactive |
| Cc1ccccc1N=C(N)Nc1ccccc1C | inactive |
| Cc1ccc(CO)cc1 | inactive |
| CC[N+](CC)(CCNC(=O)C(=O)NCC[N+](CC)(CC)Cc1ccccc1Cl)Cc1ccccc1Cl | inactive |
| Clc1ccc(Nc2nnc(Cc3ccncc3)c3ccccc23)cc1 | 26.8 µM [inconclusive] (active) and inactive |
| O=C(Cn1ccnc1[N+](=O)[O-])NCCO | inactive |
| CCC=CC#N | inactive |
| CCc1ccccc1 | inactive |
| CCCC(C(=O)OCCN(CC)CC)(c1ccccc1)c1ccccc1 | inactive |
| Cc1cc(C)cc(N)c1 | inactive |
| CCOC(=O)/C=C/C(=O)OCC | inactive |
| CCC(C)(C)OC | inactive |
| COc1cc(N)c(Cl)cc1C(=O)NC1CCN(CCCOc2ccc(F)cc2)CC1OC (stereo not given) | inactive |
| CC(C)=CC(=O)C=C(C)C | inactive |
| N#CCCN(CCO)CCO | inactive |
| C1C[C@@H]2[C@H]3CC[C@H](C3)[C@@H]2C1 | inactive |
| C=C1CCC2CC1C2(C)C (stereo not given) | inactive |
| C=C1c2cccc(O)c2C(O)=C2C(=O)[C@]3(O)C(O)=C(C(N)=O)C(=O)[C@@H](N(C)C)[C@@H]3[C@@H](O)[C@H]12 | inactive |
